The results in this text go back to PubChem BioAssay (NCATS).

For assay [1], the target named is Rap guanine nucleotide exchange factor 3 (Homo sapiens) (UniProt O95398). As to the kind of experiment: Confirmatory qHTS for antagonist of cAMP-regulated guanine nucleotide exchange factor 3 (EPAC1) (AID 1645880). Further: nearly all actives have a fitted effect of over 55% in size. Further: potency means the concentration at half of the fitted maximal effect.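 On activity, negative = inhibition: plate controls were DMSO only for no effect and full effect of the ATA control for full effect.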 The note with it: EPAC1 Rap1B-BODIPY-GDP exchange, fluorescence; activity, negative = inhibition: at 115 µM (top of the series). The gist of the method:
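Nucleotide exchange uses 100 nM EPAC1, 250 nM RAP1B-BODIPY-GDP and 50 uM GDP, with compounds in a concentration-titration series. After 5 min at room temperature, fluorescence (480 nm ex/540 nm em) is read every 5 min for 30 min. Data are normalized to control ATA and DMSO.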
A general note: Quantitative high-throughput screening tests each substance at several concentrations.

Assay [2] shares this target. In words: Confirmatory qHTS for agonist of cAMP-regulated guanine nucleotide exchange factor 3 (EPAC1) (AID 1645881). Further: nearly all actives have a fitted effect of over 75% in size. Further: potency means the concentration at half of the fitted maximal effect.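 On activation: EPAC1 catalysed release of BODIPY-GDP from Rap1B seen as fluorescence loss; 100% = effect of cAMP agonist control.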
For assay [3], the target named is Rap guanine nucleotide exchange factor 4 (Homo sapiens) (UniProt Q8WZA2). In words: Confirmatory qHTS for agonist of cAMP-regulated guanine nucleotide exchange factor 4 (EPAC2) (AID 1645884).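 Further: nucleotide exchange releases bodipy-GDP from Rap1 and this lowers its fluorescence; nearly all actives have a fitted effect of over 65% in size.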 Further: potency means the concentration at half of the fitted maximal effect. On activation: on the % scale 0 is the no-effect control and ±100 the full control effect.
For assay [4], the target named is Rap guanine nucleotide exchange factor 3 (Homo sapiens) (UniProt O95398). As to the kind of experiment: Counterscreen qHTS for agonist of cAMP-regulated guanine nucleotide exchange factor 3 (EPAC1) (AID 1645889). Further: nearly all actives have a fitted effect of over 40% in size. Further: potency means the concentration at half of the fitted maximal effect. On activation: % of control where 0% means no effect. The gist of the method:
(§1)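 Rap1B-BODIPY-GDP 250 nM + GDP 50 uM; cpds 7-pt, final 9.74 nM–152 uM (activator mode) or from 7.32 nM upwards (inhibitor mode); RT; FI 480/540 nm at 5 and 30 min, then ± cAMP, reread.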
(In general: Counterscreens check selectivity or assay interference.)

Assay [5] concerns the target Phosphoglycerate kinase, glycosomal (Trypanosoma brucei brucei) (UniProt P07378). As to the kind of experiment: qHTS for inhibitors of Phosphogylcerate Kinase: Hit Validation Screen (AID 686980). Further: potency means the concentration at half of the fitted maximal effect; nearly all actives have a fitted effect of over 65% in size. The note with it: TbPGK coupled GAPDH assay, Kinase-Glo luminescence. The gist of the method:
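Luminescent ATP detection (Kinase-Glo Plus) follows a 60-minute room-temperature incubation, with wells lacking PGK as controls. Buffer: 100 mM TEA (pH 7.6), 5 mM MgCl2, 0.01% Tween-20. Coupling enzyme GAPDH (100 nM final) supplies unstable 1,3-BPG in-well.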

For assay [6], the target named is DNA polymerase iota (Homo sapiens) (UniProt Q9UNA4). In words: qHTS for Inhibitors of Polymerase Iota: Confirmatory Assay for Cherry-picked Compounds (AID 720496). Further: potency means the concentration at half of the fitted maximal effect. Particulars: Pol iota primer extension, TAMRA/BHQ fluorescence. The gist of the method: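 Recombinant human Pol iota (10 nM) was preincubated with compound for 15 min at room temperature, then 50 nM final primer/template substrate was added; the substrate carried a TAMRA-labeled reporter strand and a BHQ-2-quenched template. Fluorescence was read at 0 and 10 min.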

Assay [7] concerns the target Bifunctional 3'-5' exonuclease/ATP-dependent helicase WRN (Homo sapiens) (UniProt Q14191). In words: qHTS for Inhibitors of WRN Helicase: Confirmatory Assay for Cherry-picked Compounds. (AID 720497). Further: potency means the concentration at half of the fitted maximal effect; nearly all actives have a fitted effect of over 65% in size. Particulars: WRN helicase DNA unwinding, fluorescence kinetic. The gist of the method:
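Compound and 20 nM WRN incubated 15 min, RT. Forked duplex (100 nM) plus ATP (2 mM) added. Fluorescence monitored kinetically and normalized to controls.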

For assay [8], the target named is DNA polymerase kappa (Homo sapiens) (UniProt Q9UBT6). In words: qHTS for Inhibitors of Polymerase Kappa: Confirmatory Assay for Cherry-picked Compounds (AID 720501). Further: potency means the concentration at half of the fitted maximal effect. Particulars: purified Pol-kappa, fluorescent strand-displacement substrate. The gist of the method: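 Strand-displacement fluorescence read-out: TAMRA reporter released from a BHQ-2-quenched template, measured at 525/598 nm over a 10 min kinetic window. Substrate was 50 nM final; enzyme was 10 nM Pol-kappa, preincubated 15 min at room temperature with compound.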

For assay [9], the target named is DNA polymerase eta (Homo sapiens) (UniProt Q9Y253). In words: qHTS for Inhibitors of Polymerase Eta: Confirmatory Assay for Cherry-picked Compounds (AID 720502). Further: potency means the concentration at half of the fitted maximal effect. The note with it: Pol eta primer extension, TAMRA/BHQ fluorescence, 10 min. The gist of the method:
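Pol eta 10 nM; substrate 50 nM final (unlabeled primer, TAMRA reporter, BHQ-2 template); preincub. 15 min RT; reads t=0 and t=10 min at ex525/em598.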

For assay [10], the target named is RecQ-like DNA helicase BLM (Homo sapiens) (UniProt P54132). As to the kind of experiment: qHTS for Inhibitors of WRN Helicase: BLM Helicase Counterscreen for WRN Inhibitors (AID 720503). Further: potency means the concentration at half of the fitted maximal effect; nearly all actives have a fitted effect of over 60% in size. Particulars: Recombinant BLM helicase DNA unwinding, red fluorescence. The gist of the method:
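BLM (1 nM) was preincubated with compounds for 15 min at room temperature in Tris-HCl pH 8.0, 50 mM NaCl, 2 mM MgCl2 buffer. Unwinding started with 100 nM DNA and 2 mM ATP (final); red fluorescence was read twice, 15 min apart.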

The target in assay [11] is Rap guanine nucleotide exchange factor 3 (Homo sapiens) (UniProt O95398). As to the kind of experiment: Counterscreen qHTS for antagonist of cAMP-regulated guanine nucleotide exchange factor 3 (EPAC1) (AID 1645888).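 Further: fluorescence loss as bound BODIPY-GDP is released from Rap1B; % of control where 0% means no effect.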 The gist of the method:
as §1

Assay [12] can be described thus: AP1 Signaling Pathway (AID 357; active means well fitted curve in either direction with a large enough effect, not every such curve was filed as active;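 further: ME-180 reporter cells stimulated with EGF at its EC50 level; on the % scale 0 is the no-effect control and ±100 the full control effect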). Particulars: ME-180 AP-1-bla reporter, EGF-induced, beta-lactamase ratio, 5 h; at 7.69 µM (top of the series) unless noted. The gist of the method: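 A ratiometric CCF4 readout (405 nm excitation; 460 and 530 nm emission) quantified AP-1-driven beta-lactamase in ME-180 cells after 5 h with compound and EC50 EGF; AC50 values were derived for activators and inhibitors.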

Assay [13] in a line: NFAT Signaling Pathway (AID 444; active means well fitted curve in either direction with a large enough effect, not every such curve was filed as active;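 further: carbachol stimulus at about its EC50 of 1 µM final; on the % scale 0 is the no-effect control and ±100 the full control effect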). Particulars: Jurkat NFAT-bla M1, carbachol, beta-lactamase ratio, 5 h; at 7.69 µM (top of the series) unless noted. The gist of the method: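 Read-out: CCF4 FRET ratio (460 nm/530 nm) after 1 h RT dye loading, used for %activity and AC50 from titration series. Cells: Jurkat NFAT-β-lactamase/M1 line, treated with compound plus 1 uM carbachol for 5 h, 37 °C.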

Assay [14] in a line: Stat Signaling Pathway (AID 446; active means well fitted curve in either direction with a large enough effect, not every such curve was filed as active;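 further: ME-180 cervical cancer cells given 40 pM IL-6 alongside compound; SIE-controlled beta-lactamase reporter measured as 460/530 nm FRET emission ratio; on the % scale 0 is the no-effect control and ±100 the full control effect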). The gist of the method: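 ME-180 SIE-bla cells; overnight plating; cpd + IL-6 40 pM, 5 h, 37 C; LiveBLAzer 2.5 h RT; 460/530 nm emission ratio. Normalized to 300 pM IL-6 and 125 nM JAK inhibitor controls.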
The target of assay [15] is Glucocorticoid receptor (Homo sapiens) (UniProt P04150). In words: GR-GFP Redistribution (AID 450;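 active means compounds whose dose series gives a full or clear partial fitted curve of increased nuclear translocation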; further: potency means the concentration at half of the fitted maximal effect). Particulars: U2OS GR-GFP nuclear translocation, laser cytometry, 2 h.
Assay [16] can be described thus: qHTS for Inhibitors of Ubiquitin-specific Protease USP2a Using CHOP2 as the Reporter: K633 Counterscreen (AID 652168). Further: % of control where 0% means no effect. The gist of the method: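 Cell-free interference counterscreen without USP2a: compounds pinned into enzyme-free buffer (20 mM Tris pH 8, 2 mM beta-mercaptoethanol, 0.05% Chaps), then DiUb K48-4IQF substrate added (100 nM stock); fluorescence read kinetically, Ex 525/Em 598.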

The nature of assay [17]: qHTS for Inhibitors of Ubiquitin-specific Protease USP2a Using CHOP2 as the Reporter: Cytotox Assay (AID 652170).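 Further: plate controls were DMSO-treated cells for no effect and wells without cells for full effect; nearly all actives have a fitted effect of over 70% in size.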 The gist of the method: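 HCT116 human colon cancer cells, 600 per well in DMEM with 10% FBS, exposed to compounds for 72 hr at 37 deg C. ATP measured by CellTiter-Glo luminescence, normalized to DMSO cells and no-cell background.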
Assay [18] has as its target Ubiquitin carboxyl-terminal hydrolase 2 (Homo sapiens) (UniProt O75604). As to the kind of experiment: qHTS for Inhibitors of Ubiquitin-specific Protease USP2a Using CHOP2 as the Reporter: K484 Substrate (AID 652173).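 Further: cleavage of internally quenched K48 di-ubiquitin substrate measured as rising fluorescence over time; potency means the concentration at half of the fitted maximal effect; nearly all actives have a fitted effect of over 70% in size.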 The note with it: USP2 cleavage of DiUb K48 IQF substrate, fluorescence. The gist of the method:
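USP2 (dispensed at 5 nM) was pinned with compounds, then DiUb K48 internally quenched fluorescent substrate (dispensed at 100 nM) was added. The buffer was 20 mM Tris pH 8, 2 mM beta-mercaptoethanol and 0.05% CHAPS. Cleavage was read kinetically as rising fluorescence, Ex 525/Em 598.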

A number with no mark means an inactive call. Inconclusive results are not listed. The list shows a part of the results. Activity calls are given as the source filed them. Unless noted, the call rests on the fitted dose curve; in most records, active means well fitted curve in the direction sought with a large enough effect; inconclusive means small, poorly fitted or top-dose-only effect, or another doubt; inactive means no such curve, though single readings can be large; an effect the other way counts as inactive or inconclusive. Bounds are passed on as bounds.

Rap guanine nucleotide exchange factor 4 (Homo sapiens), sequence (Q8WZA2 whole entry, looked up): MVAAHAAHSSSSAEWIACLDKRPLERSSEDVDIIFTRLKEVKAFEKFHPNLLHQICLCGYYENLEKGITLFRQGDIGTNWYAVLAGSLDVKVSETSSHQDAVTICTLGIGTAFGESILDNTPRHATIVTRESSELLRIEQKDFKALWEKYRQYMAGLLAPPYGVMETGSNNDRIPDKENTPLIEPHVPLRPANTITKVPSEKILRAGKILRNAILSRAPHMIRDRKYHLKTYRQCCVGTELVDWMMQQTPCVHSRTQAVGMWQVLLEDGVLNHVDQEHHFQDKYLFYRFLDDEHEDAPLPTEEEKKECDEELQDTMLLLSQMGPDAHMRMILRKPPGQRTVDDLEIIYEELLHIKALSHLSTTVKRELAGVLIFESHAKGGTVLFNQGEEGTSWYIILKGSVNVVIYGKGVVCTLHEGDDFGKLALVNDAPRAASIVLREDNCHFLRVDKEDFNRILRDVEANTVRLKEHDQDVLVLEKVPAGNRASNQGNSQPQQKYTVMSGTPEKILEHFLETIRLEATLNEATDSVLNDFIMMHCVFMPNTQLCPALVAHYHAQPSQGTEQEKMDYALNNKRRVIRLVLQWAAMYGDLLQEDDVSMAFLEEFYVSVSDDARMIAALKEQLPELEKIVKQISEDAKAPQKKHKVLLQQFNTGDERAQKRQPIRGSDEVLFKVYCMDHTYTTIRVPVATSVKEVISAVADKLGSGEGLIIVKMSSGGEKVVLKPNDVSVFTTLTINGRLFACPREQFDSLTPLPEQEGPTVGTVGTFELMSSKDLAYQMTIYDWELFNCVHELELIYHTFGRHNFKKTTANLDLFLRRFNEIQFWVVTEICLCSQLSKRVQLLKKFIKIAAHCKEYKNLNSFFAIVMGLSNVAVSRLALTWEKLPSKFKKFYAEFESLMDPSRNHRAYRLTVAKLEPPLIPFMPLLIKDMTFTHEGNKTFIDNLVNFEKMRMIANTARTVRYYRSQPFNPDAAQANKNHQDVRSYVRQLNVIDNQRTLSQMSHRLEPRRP
Rap guanine nucleotide exchange factor 3 (Homo sapiens), sequence (O95398 whole entry, looked up): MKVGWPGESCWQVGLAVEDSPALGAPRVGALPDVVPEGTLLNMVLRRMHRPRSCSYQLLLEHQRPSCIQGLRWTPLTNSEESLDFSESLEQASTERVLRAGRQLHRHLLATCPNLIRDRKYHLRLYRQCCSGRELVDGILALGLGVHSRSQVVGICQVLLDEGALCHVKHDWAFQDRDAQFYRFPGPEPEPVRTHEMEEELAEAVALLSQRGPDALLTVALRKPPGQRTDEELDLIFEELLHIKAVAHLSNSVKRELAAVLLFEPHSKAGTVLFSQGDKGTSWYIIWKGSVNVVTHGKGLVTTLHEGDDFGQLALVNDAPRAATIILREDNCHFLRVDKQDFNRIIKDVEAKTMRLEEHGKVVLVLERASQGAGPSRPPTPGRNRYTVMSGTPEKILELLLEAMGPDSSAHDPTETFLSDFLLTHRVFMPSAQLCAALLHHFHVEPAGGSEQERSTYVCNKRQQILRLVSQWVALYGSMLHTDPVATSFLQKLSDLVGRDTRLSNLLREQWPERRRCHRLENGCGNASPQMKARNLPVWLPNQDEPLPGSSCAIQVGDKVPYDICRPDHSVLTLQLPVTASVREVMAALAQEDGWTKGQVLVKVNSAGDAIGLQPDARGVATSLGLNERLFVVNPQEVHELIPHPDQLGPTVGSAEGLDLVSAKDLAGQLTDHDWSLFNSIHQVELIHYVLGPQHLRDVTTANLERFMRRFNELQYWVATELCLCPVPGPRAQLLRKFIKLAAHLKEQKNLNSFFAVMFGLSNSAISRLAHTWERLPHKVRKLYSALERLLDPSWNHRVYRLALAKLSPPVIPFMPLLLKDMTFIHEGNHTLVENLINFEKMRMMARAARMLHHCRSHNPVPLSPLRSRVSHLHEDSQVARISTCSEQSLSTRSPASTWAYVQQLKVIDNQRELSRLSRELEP
RecQ-like DNA helicase BLM (Homo sapiens), sequence (P54132 whole entry, looked up): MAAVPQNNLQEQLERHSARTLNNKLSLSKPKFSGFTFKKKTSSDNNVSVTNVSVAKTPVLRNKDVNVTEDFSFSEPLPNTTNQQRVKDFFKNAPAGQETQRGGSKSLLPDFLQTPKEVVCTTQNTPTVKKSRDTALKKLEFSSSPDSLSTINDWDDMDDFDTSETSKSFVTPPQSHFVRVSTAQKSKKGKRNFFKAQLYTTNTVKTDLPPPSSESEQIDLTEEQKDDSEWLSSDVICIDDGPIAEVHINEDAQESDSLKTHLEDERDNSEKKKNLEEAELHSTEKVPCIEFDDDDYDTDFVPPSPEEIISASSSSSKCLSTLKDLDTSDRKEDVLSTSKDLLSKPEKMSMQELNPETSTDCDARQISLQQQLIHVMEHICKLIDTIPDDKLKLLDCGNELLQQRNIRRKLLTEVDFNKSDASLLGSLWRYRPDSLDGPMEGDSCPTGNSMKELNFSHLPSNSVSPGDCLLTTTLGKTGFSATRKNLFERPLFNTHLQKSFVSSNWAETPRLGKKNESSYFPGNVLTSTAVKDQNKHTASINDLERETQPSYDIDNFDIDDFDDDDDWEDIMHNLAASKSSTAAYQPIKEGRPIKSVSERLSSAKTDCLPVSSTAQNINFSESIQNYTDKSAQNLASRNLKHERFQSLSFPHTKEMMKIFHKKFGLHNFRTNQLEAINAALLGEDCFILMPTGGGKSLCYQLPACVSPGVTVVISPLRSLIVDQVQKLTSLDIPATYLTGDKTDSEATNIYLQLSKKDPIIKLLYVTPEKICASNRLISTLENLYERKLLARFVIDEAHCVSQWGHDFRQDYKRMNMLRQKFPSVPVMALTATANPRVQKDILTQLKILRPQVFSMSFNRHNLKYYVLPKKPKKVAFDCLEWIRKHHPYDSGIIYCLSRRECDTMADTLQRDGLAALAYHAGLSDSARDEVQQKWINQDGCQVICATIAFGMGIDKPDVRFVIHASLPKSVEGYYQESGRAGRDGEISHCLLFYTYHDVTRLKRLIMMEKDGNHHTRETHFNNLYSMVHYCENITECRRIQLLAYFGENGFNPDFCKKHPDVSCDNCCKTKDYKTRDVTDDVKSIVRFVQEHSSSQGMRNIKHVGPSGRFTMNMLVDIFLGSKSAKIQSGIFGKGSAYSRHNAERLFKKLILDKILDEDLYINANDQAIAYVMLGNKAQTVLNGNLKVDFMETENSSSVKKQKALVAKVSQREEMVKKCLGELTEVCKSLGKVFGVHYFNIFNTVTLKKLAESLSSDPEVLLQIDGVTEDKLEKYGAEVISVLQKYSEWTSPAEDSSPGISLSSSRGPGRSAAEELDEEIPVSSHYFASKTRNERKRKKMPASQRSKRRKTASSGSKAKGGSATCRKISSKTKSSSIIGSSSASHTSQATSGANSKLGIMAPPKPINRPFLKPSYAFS
Phosphoglycerate kinase, glycosomal (Trypanosoma brucei brucei), sequence (P07378 whole entry, looked up): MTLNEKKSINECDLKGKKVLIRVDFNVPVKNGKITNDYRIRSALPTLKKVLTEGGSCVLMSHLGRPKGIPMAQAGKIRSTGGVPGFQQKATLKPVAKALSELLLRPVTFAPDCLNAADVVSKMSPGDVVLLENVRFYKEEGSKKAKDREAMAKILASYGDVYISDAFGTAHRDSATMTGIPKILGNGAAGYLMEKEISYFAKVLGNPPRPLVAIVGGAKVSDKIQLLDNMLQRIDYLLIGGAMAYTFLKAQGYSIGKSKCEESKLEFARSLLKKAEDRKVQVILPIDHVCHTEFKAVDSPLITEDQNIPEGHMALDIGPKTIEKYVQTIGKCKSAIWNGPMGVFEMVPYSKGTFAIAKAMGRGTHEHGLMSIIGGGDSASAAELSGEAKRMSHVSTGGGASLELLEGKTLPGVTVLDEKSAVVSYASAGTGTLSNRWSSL
DNA polymerase eta (Homo sapiens), sequence (Q9Y253 whole entry, looked up): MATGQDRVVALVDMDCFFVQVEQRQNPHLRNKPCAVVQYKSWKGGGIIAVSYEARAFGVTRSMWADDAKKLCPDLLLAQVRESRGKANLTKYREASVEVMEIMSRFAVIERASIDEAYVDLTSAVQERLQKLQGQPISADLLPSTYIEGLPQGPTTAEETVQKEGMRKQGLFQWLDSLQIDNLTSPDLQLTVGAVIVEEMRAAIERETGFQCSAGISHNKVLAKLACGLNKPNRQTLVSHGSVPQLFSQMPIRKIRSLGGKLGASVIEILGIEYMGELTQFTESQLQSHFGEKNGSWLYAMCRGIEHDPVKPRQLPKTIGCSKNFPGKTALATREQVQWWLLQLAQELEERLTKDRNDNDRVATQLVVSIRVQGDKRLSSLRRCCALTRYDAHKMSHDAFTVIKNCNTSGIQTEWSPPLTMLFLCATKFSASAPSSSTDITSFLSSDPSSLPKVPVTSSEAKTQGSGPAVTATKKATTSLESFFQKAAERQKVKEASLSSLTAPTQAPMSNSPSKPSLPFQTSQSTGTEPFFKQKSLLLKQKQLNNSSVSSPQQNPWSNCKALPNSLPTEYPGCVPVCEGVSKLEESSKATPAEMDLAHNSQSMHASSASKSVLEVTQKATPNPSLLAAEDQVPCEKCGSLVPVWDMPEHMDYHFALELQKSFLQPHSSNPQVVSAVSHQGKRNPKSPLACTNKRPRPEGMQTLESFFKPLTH

Turning to `Cc1cc(C)c2nc(N3C(=O)C(O)=C(C(=O)c4ccco4)C3c3cccc(O)c3)sc2c1` (stereo not drawn), the Potency in assay [1] was 26.9 µM (active). The Potency result in [2], in assay [3] and in assay [4] was “inactive” in each case.

In the case of `COC(=O)c1cc(C(=O)OC)n(Cc2ccc(F)cc2)c1C`, the Potency entry in [1], in [2], in assay [3] and in [4] was “inactive” in each case.

`O=C1C=C(c2ccccc2)C(c2ccccc2)C1` (stereo not drawn): the Potency result in assay [1], in assay [2], in assay [3] and in assay [4] was “inactive” throughout.

Consider `O=c1ccc2c(-c3ccccc3S(=O)(=O)O)c3ccc(O)c(O)c3oc-2c1O`, for which the Potency in [5] is 0.366 µM (active); in [6], 0.597 µM (active); in [7], 0.541 µM (active); in [8] it was 1.06 µM (active); in [9] it was 1.07 µM (active); in assay [10], 0.136 µM (active). In assay [1], the Potency was 7.94 µM (active). In addition, the Potency entry in [2] is “inactive”. In addition, the activation in assay [3] is -12% [at 17.1 µM, percent relative to cAMP agonist control]; in assay [4] it was -15.5% [at 30.8 µM]. Also, the activity change, negative = inhibition in [11] was -28.7% [at 30.8 µM].

Regarding `O=C(NCc1ccc(F)cc1)c1cccc2c1C(=O)c1ccc(N3CCOCC3)cc1S2(=O)=O`, the Potency entry in [1] was “inactive”. In addition, the Potency in assay [2] is 56.2 µM (active); in assay [3], 89.1 µM (active); in [4], 56.2 µM (active).

Consider `Cc1ccc(C(=O)C=Cc2ccc3c(c2)OCO3)c(C)c1`, for which the Potency entry in assay [1] and in [2] was “inactive” each time. Further, the activation was -0.688% [at 17.1 µM, percent relative to cAMP agonist control] in assay [3] and 12.3% [at 30.8 µM] in [4].

With `CCc1c(C)c(C#N)c2nc3ccccc3n2c1-n1nc(C)cc1C`, the activity change, negative = inhibition in assay [12] was -8.93% [at 17.2 µM]; in [13], -9.34% [at 17.2 µM]; in assay [11], 12.9% [at 30.8 µM]. In [14], the compound was classed as inactive. For the same compound, the Potency in [15] is over 20.6 µM. In addition, the Potency result in [1] and in assay [2] was “inactive” each time. Besides, in assay [3], the activation is 5.42% [at 17.1 µM, percent relative to cAMP agonist control].

On to `C=CCn1c(SCc2cc([N+](=O)[O-])cc3c2OCOC3)nc2cc(C(=O)O)ccc2c1=O`, for which the Potency in assay [1] is 75.7 µM (active). Besides, the Potency result in assay [2], in assay [3] and in assay [4] was “inactive” in each case.

Regarding `Cc1nc(S/C(=C/c2ccc(-c3cc(Cl)ccc3C)o2)C(=O)O)n[nH]1`, the Potency in [1] was 26.9 µM (active). For the same compound, the Potency result in [2], in assay [3] and in assay [4] was “inactive” each time.

In the case of `Cc1cc(NS(=O)(=O)c2ccc(Nc3nc(-c4ccc(C)c(C)c4)cs3)cc2)no1`, the outcome in assay [16] and in assay [17] was inactive. In addition, the Potency is 27.3 µM (active) in [18] and 75.7 µM (active) in assay [1]. The Potency entry in assay [2], in assay [3] and in assay [11] was “inactive” each time.

Turning to `CN(C)c1ccc2nc3c(=O)[nH]c(=O)nc-3n(CC(O)C(O)C(O)CO)c2c1` (stereo not drawn), the Potency entry in [1] and in assay [2] was “inactive” in each case. In addition, in assay [3], the activation was -84.9% [at 17.1 µM, percent relative to cAMP agonist control]. In addition, the Potency in assay [4] is 11.2 µM (active).
